Laboratory results as given in PubChem BioAssay (NCI).
The panel holds about 83,000 compounds, 20% with a hit somewhere; the sample as a whole holds those more often.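 A percent growth of 40 corresponds to 60% growth inhibition; 0 means no net growth; -100 means all cells died. Active threshold: below 10.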 Activity calls are given as the source filed them.

What was measured:
Assay in all cases: NCI-60 one-dose screen, 48 h (100 = growth as untreated, 0 = no growth, -100 = all killed)
Conditions in all cases: 10 µM unless noted
DU-145 prostate = test system: DU-145 prostate
K-562 leukemia = test system: K-562 leukemia
MALME-3M melanoma = test system: MALME-3M melanoma
MDA-MB-231 breast = test system: MDA-MB-231 breast
RXF 393 renal = test system: RXF 393 renal
SF-268 CNS = test system: SF-268 CNS
SF-295 CNS = test system: SF-295 CNS
SF-539 CNS = test system: SF-539 CNS
UACC-257 melanoma = test system: UACC-257 melanoma
M14 melanoma = test system: M14 melanoma

Measured: growth

COc1ccc(CNc2c3ccccc3nc3ccccc23)cc1OC
active: K-562 leukemia 8.81% | MALME-3M melanoma 7.92% | RXF 393 renal 3.58%
inactive: DU-145 prostate 24.7% | MDA-MB-231 breast 19.4% | SF-268 CNS 39.6% | SF-295 CNS 18.1% | SF-539 CNS 15.4% | UACC-257 melanoma 22.1% | M14 melanoma 17.7%

COc1cccc(C2C3=C(COC3=O)N(CCO)c3cc4c(cc32)OCCO4)c1 (stereo not given)
active: DU-145 prostate -38.9% | K-562 leukemia 6.5% | MDA-MB-231 breast 8.33% | SF-295 CNS -5.81% | SF-539 CNS -23.1% | M14 melanoma -11.7%
inactive: MALME-3M melanoma 69.6% | RXF 393 renal 11.2% | SF-268 CNS 23.8% | UACC-257 melanoma 53.6%

C=CCn1c(SCC(=O)Nc2ccc(C(=O)/C=C/c3ccc(Cl)cc3)cc2)nnc1-c1ccccc1
inactive: DU-145 prostate 93.7% | K-562 leukemia 76.3% | MALME-3M melanoma 98.7% | MDA-MB-231 breast 101% | RXF 393 renal 118% | SF-268 CNS 84.7% | SF-295 CNS 94.9% | SF-539 CNS 96.6% | UACC-257 melanoma 111% | M14 melanoma 94.4%

Oc1c(Cl)cc(Cl)c2ccc(CN3CCNCC3)nc12
inactive: DU-145 prostate 50.8% | K-562 leukemia 19% | MALME-3M melanoma 67.9% | MDA-MB-231 breast 59.3% | RXF 393 renal 60.3% | SF-268 CNS 39.9% | SF-295 CNS 39.4% | SF-539 CNS 58.3% | UACC-257 melanoma 70.9% | M14 melanoma 47.7%

[2H]C([2H])([2H])Oc1ccc(/C=C/C(=O)/C=C(O)/C=C/c2ccc(OC([2H])([2H])[2H])c(OC([2H])([2H])[2H])c2)cc1OC([2H])([2H])[2H]
inactive: DU-145 prostate 59% | K-562 leukemia 17.6% | MALME-3M melanoma 79.2% | MDA-MB-231 breast 72% | RXF 393 renal 59.4% | SF-268 CNS 67.2% | SF-295 CNS 39.5% | SF-539 CNS 65.8% | UACC-257 melanoma 84% | M14 melanoma 52.5%

Cc1c2ccncc2c(C)c2c1c1ccccc1n2CCCCCC(=O)O
inactive: DU-145 prostate 104% | K-562 leukemia 92.5% | MALME-3M melanoma 108% | MDA-MB-231 breast 81.2% | RXF 393 renal 93.2% | SF-268 CNS 86.6% | SF-295 CNS 95.3% | SF-539 CNS 90.2% | UACC-257 melanoma 106% | M14 melanoma 103%

Cc1ccc(C2=Nc3c(N)nc(N)nc3NC(c3cccc(Nc4ccnc5cc(C(F)(F)F)ccc45)c3)C2)cc1 (stereo not given)
inactive: DU-145 prostate 46.6% | MALME-3M melanoma 39.1% | MDA-MB-231 breast 34.8% | RXF 393 renal 23.6% | SF-268 CNS 29.7% | SF-295 CNS 15.8% | SF-539 CNS 40.3% | UACC-257 melanoma 62.3% | M14 melanoma 11.1%
active: K-562 leukemia 8.46%

c1ccc2cc(Cn3cc[n+](Cc4ccc5ccccc5c4)c3)ccc2c1
inactive: DU-145 prostate 53.2% | K-562 leukemia 22.5% | MALME-3M melanoma 13.8% | MDA-MB-231 breast 18.7% | RXF 393 renal 35.1% | SF-268 CNS 32.1% | SF-295 CNS 70.3% | SF-539 CNS 50.2% | M14 melanoma 16.1%
active: UACC-257 melanoma -9.54%

CN1CCN(Cc2ccc(NC(=O)c3cncc(C#Cc4c(N)ncc5cc(F)ccc45)c3)cc2C(F)(F)F)CC1
inactive: SF-268 CNS 38.6% | SF-295 CNS 59.5% | UACC-257 melanoma 41.5%
active: DU-145 prostate -88% | K-562 leukemia -50% | MALME-3M melanoma -75.3% | MDA-MB-231 breast -90.4% | RXF 393 renal -59.9% | SF-539 CNS 9.53% | M14 melanoma -75.8%

CNC(=O)c1cc(Oc2ccc3nc(NC(=O)NC(C)C)sc3c2)ccn1
active: K-562 leukemia 7.14%
inactive: DU-145 prostate 98.8% | MALME-3M melanoma 86.2% | MDA-MB-231 breast 79.5% | RXF 393 renal 95.4% | SF-268 CNS 89.8% | SF-295 CNS 77.5% | SF-539 CNS 76.9% | UACC-257 melanoma 73.7% | M14 melanoma 50.5%

Cc1ccc(OCCOCCOCCOCCOc2ccc(C)n(O)c2=S)c(=S)n1O
inactive: DU-145 prostate 17.5% | K-562 leukemia 16.2% | MALME-3M melanoma 15.6% | MDA-MB-231 breast 34.9% | RXF 393 renal 38.6% | SF-268 CNS 11.4% | SF-295 CNS 18.2%
active: SF-539 CNS 5.23% | UACC-257 melanoma -9.07% | M14 melanoma -16.1%

CCOC(=O)c1cnc2sc(-c3ccc(OC)cc3)nc2c1Cl
inactive: DU-145 prostate 96.3% | K-562 leukemia 107% | MALME-3M melanoma 76.3% | MDA-MB-231 breast 101% | RXF 393 renal 101% | SF-268 CNS 103% | SF-295 CNS 105% | SF-539 CNS 104% | UACC-257 melanoma 101% | M14 melanoma 79.1%

Cn1ccnc1C(=O)/C=C/c1ccc(CC(=O)Nc2cc(F)c(F)c(F)c2)cc1
active: DU-145 prostate 3% | MDA-MB-231 breast 6.11% | RXF 393 renal -15.6% | SF-539 CNS -19.5%
inactive: K-562 leukemia 12.6% | MALME-3M melanoma 83.2% | SF-268 CNS 15.5% | SF-295 CNS 51.5% | UACC-257 melanoma 80.2% | M14 melanoma 62.7%
